The record followed here is PubChem BioAssay (NCI).

Several values for one entry are separate records, joined by “and”; a condition that tells them apart may be missing. Equal entries are not always repeated. Compounds without any hit were thinned out: in the full panel of roughly 83,000, 20% have a hit.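 Results are percent growth after 48 hours of single-concentration exposure. 100 means growth as in untreated cells, lower positive values show inhibition; negative values down to -100 show cell death.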 Activity calls are given as the source filed them. How the source made its calls: active means growth percent below 10; inactive means the rest.

The subject of the assay is MDA-MB-468 breast. The experiment in a line: NCI-60 one-dose screen, 48 h (100 = growth as untreated, 0 = no growth, -100 = all killed). Conditions: 10 µM unless noted.
As to `CS(=O)(=O)c1ccc(-n2cc(/C=N/O)c(-c3ccccc3)n2)cc1`, the growth was 35% (inactive). On to `COC(=O)C1=C(C(=O)ON)C2C=CC1(C(Cc1ccccc1)Nc1ccccc1)O2` (stereo not given), for which the growth was -45% (active).

Turning to `O=C(/C(=C/c1ccc([N+](=O)[O-])cc1)c1ccccc1)c1ccccc1`, the growth is 51.4% (inactive). Then `N=C1S/C(=C/c2ccc(-c3ccc4c(c3)C(=O)NC4=O)o2)C(=O)N1c1ccc(Br)cc1`, with 51.6% (inactive). Then `N#Cc1c(-c2ccc(F)cc2)cc(-c2c[nH]c3ccccc23)nc1-c1c[nH]c2ccccc12`, with 99.3% (inactive); and `NC(=S)Nc1cccc(O)c1`, with 101% (inactive). Under `N#CC1=C(N)Oc2ccc3ccccc3c2C1c1ccccc1` (stereo not given) stands 12.7% (inactive); under `FC(F)(F)c1[nH]ncc1-c1nc2ccc3[nH]ncc3c2c2c1CCCC2`, 19.7% (inactive). As to `CC(=O)O.CC(=O)O.O.[Fe]`, the growth was 100% (inactive). Under `CC1=C(/C=C/C(C)=C/C=C(C(=O)O)\C(C)=C\C(=O)O)C(C)(C)CCC1` stands 109% (inactive); under `Cc1cc(=O)n2nnc3cc(Cl)c(Cl)cc3n12`, 67% (inactive).

On to `COc1ccc(NC(=O)c2c(Nc3ccc(OC)cc3OC)n[nH]c2N)c(OC)c1`, for which the growth was 82.3% (inactive). Under `COc1ccc2nc3cc(Cl)ccc3c(NCCCNCCO)c2c1` stands -34.1% (active); under `CC(=O)ON1CCCC(P(=O)(OCOC(=O)C(C)(C)C)OCOC(=O)C(C)(C)C)C1=O` (stereo not given), -21.2% (active); under `C#CCn1cccc1CNc1ccc(OC)cc1`, -76.9% (active).

On to `CCCCCCCCCCSc1ncnc2nc[nH]c12`, for which the growth was 8.95% (active).

Consider `CC1CCC(C)(C)c2ccccc21` (stereo not given), for which the growth is 99.6% (inactive).

Take `Cc1ccccc1-n1nnc(C(=O)Nc2nc(-c3ccccc3)c(-c3ccccc3)s2)c1C`: the growth is 61.9% [50 µM] (inactive). With `COc1cc(Cl)cc(-c2nn(C(=O)NS(=O)(=O)c3ccccc3)cc2-c2ccncc2)c1`, the growth was 89% (inactive).

Regarding `COc1ccc(-c2nn(-c3cccc(Cl)c3)cc2-c2cc(-c3ccc(Br)cc3)[nH]c(=O)c2C#N)cc1`, the growth is 75.1% (inactive).

On to `c1cc(NCCc2ccncc2)nc(-n2cnc3ccccc32)c1`, for which the growth was 95% (inactive). Under `CC(C)NC(=O)OCc1c(COC(=O)NC(C)C)c(-c2ccc(Cl)cc2)n2c1CCC2` stands -8.97% (active). Take `Cc1cccc(Oc2ccc(Nc3ncnc4ccc(NC(=O)CN(C)C)cc34)cc2Cl)c1`: the growth is -45.2% (active). Under `C#CCOc1ccc2ncnc(Nc3cccc(CNC(=O)CCl)c3)c2c1` stands -3.41% [8.25 µM] (active).

Turning to `COc1cc(/C=C/C(=O)N2CCN(C(=O)c3cc(OC)c(OC)c(OC)c3)CC2)ccc1OCCCOc1cc2c(cc1OC)C(=O)N1CCC[C@H]1C=N2`, the growth is -34.6% (active). Then `COc1ccc(C2C=C(c3ccc(Cl)c(Cl)c3)N=C3SC(C)=CN32)cc1` (stereo not given), with 88.6% (inactive); and `COC(=O)C(CC(=O)c1ccc(-c2ccccc2)cc1)c1ccccc1` (stereo not given), with 52.5% (inactive). On to `Nc1nc(-c2cccc([N+](=O)[O-])c2)c(N=Nc2ccccc2)s1`, for which the growth was 11.5% (inactive). Then `CCN1C(=O)C2(Nc3ccccc3S2)c2cc(C)ccc21` (stereo not given), with 98.6% (inactive); and `CCOC(=O)N1C2CCC(C2)N1C(=O)OCC`, with 105% (inactive). Regarding `CS(=O)(=O)c1ccc(/C(=N/N=C(N)N)c2ccc(F)cc2)cc1`, the growth is -5.12% (active).

Turning to `COc1cc(C2C3=C(COC3=O)N(CCO)c3cc4c(cc32)CCC4)cc(OC)c1OC` (stereo not given), the growth is 0.574% (active). Under `Cc1onc(-c2c(F)cccc2Cl)c1-c1ncc(-c2ccc(Cl)cc2)o1` stands 66.2% (inactive) and 23.7% (inactive). Then `Nc1cccc(Nc2cc(S(=O)(=O)O)c(N)c3c2C(=O)c2ccccc2C3=O)c1`, with 112% (inactive); and `CCN(CC)CC(=O)Nc1c(C)ccc(N)c1C`, with 95.8% (inactive); and `O=C1CC(=O)N(c2ccccc2)O1`, with 105% (inactive). Consider `Cc1ccc(S(=O)(=O)OCCN(CCOS(=O)(=O)c2ccc(C)cc2)c2c[nH]c(=O)[nH]c2=O)cc1`, for which the growth is 98.5% (inactive).

Regarding `CCOC(=O)NC(C)C`, the growth is 96.4% (inactive). `N#C/C(=C\c1ccc(Br)cc1)n1nnc2cc(F)c(F)cc21`: the growth was -6.6% (active). Regarding `O=C1/C(=C/c2ccc(C(F)(F)F)cc2)COc2ccc(O)c(O)c21`, the growth was -36.8% (active).
